# Data: PMC4336329 (PLoS ONE, 2015)
# The campaign covered roughly 310,000 compounds. About 14,000 (4.5%) showed an effect of 50% or more. The effect is printed as a negative number. Only a selection was taken, and strong results are over-represented in it overall.
# Target: human ether-à-go-go-related gene (hERG) potassium channel (human, UniProt Q12809)
# Assay: primary screen, population patch clamp on CHO cells stably expressing hERG; higher = less effect of the substance
# 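Also: peak tail current of the secondary pulse compared with the same well before compound.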
# Chain of human ether-à-go-go-related gene (hERG) potassium channel (Q12809 whole entry, looked up): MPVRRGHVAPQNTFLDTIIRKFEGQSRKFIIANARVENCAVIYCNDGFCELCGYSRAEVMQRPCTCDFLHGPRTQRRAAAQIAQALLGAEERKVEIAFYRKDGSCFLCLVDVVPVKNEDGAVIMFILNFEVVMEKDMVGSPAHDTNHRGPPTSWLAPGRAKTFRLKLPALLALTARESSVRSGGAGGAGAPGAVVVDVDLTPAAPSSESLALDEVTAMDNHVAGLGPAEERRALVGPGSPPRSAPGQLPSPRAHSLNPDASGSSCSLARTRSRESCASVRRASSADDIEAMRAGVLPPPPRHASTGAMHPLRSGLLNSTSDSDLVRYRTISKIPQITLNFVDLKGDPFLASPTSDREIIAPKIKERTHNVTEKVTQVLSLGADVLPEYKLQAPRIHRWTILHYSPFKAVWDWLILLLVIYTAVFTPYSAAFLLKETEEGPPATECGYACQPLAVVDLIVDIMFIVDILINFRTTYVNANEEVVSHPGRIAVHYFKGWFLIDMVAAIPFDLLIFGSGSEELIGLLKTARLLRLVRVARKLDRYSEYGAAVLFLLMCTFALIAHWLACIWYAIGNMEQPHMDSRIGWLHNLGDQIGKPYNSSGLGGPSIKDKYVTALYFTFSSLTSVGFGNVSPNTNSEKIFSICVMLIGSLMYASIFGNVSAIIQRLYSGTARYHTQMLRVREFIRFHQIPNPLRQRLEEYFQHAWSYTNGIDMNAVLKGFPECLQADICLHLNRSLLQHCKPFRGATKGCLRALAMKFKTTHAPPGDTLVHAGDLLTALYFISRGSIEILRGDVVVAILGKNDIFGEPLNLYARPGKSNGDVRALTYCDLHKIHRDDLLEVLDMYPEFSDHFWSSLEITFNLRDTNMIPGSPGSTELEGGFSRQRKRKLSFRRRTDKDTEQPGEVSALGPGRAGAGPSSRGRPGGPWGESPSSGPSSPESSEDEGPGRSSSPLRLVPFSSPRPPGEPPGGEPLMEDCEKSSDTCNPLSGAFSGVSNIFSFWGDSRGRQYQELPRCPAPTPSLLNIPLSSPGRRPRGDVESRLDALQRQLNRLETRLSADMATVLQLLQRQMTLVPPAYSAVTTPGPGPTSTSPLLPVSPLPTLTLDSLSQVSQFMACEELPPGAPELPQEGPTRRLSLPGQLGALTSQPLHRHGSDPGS
row,Compound,"hERG current change (%, negative = inhibition) at 10uM [%]"
1,COc1ccc(N2CCN(C(=O)c3cccnc3)CC2)c([N+](=O)[O-])c1,-70.8
2,CCN(CC)C(=O)C(C(=O)c1cccc([N+](=O)[O-])c1)n1cc(Cl)ccc1=O (centres unmarked),24.8
3,O=S1OCCN1c1ccccc1 (centres unmarked),10.4
4,CSc1nc2sccc2c(=O)[nH]1,32.8
5,CCC(=O)c1ccc(OCC(=O)N2CCN(C(=O)c3ccccc3)CC2)cc1,-37.8
6,CN1CCC(=NNC(=O)c2ccc(N(Cc3ccc(Cl)cc3)S(C)(=O)=O)cc2)CC1,-38
7,CC(Oc1ccc(Br)cc1)C(=O)Nc1cc(S(=O)(=O)N2CCOCC2)ccc1N1CCCC1 (centres unmarked),-5.62
8,O=C(COC(=O)C1=NNC(=O)CC1)NCCc1ccccc1,17.4
9,Cc1ccc(-c2c(C#N)c(N)n(-c3ccccc3)c(=O)c2C#N)cc1,20.3
10,CCOC(=O)c1c(CN(CC)CC)n(C)c2cc(Br)c(O)cc12.Cl,-73.6
11,COc1ccc(SC[C@H](Cc2ccccc2)N2CC[C@@H](C)CCC2=O)cc1,-20.1
12,Cc1ccc(OCC(=O)N2CCN(C(=O)c3ccc([N+](=O)[O-])cc3)CC2)cc1,-83.4
13,O=S(=O)(NCc1cccnc1)c1ccc(Cl)c(Cl)c1,-10.9
14,CCCCc1cc(=O)oc2cc(C)cc(O)c12,-17.2
15,Cc1cccc(CN2CCCC(C(=O)c3ccc4c(c3)OCO4)C2)n1 (centres unmarked),-49.2
16,COc1ccc(CCNC(=O)C2CCCN(Cc3nc(-c4cccc(Cl)c4)oc3C)C2)cc1OC (centres unmarked),-84.1
17,CCOc1ccc(CNC(=O)CCCn2ccc3cc(S(=O)(=O)N4CCCC4)ccc32)cc1,-32.7
18,O=c1[nH]c2ccc(Br)cc2c(-c2ccccc2)c1CN1CCOCC1,-65.7
19,C=CCOC(=O)C1=C[C@H](c2coc3ccccc3c2=O)C[C@H](OCc2ccc(CO)cc2)O1,-62.3
20,OCCCc1cn(-c2ccccc2)c2ccccc12,7.41
21,Cc1ccc(C2=NN(CC(=O)O)C(=O)CC2)cc1,-51.4
22,O=C(CCC1CCN(Cc2ccc(Cl)cc2)CC1)NC1CC1,-65.9
23,CN1CCN(c2c(N)c(=O)oc3ccccc23)CC1,-45.2

row,Compound,"hERG current change (%, negative = inhibition) at 10uM [%]"
1,c1ccc(N2CCN(Cc3ccc4c(c3)OCO4)CC2)nc1,-8.79
2,Oc1ccccc1C1=Nc2ccccc2N=C(c2ccco2)C1,-12.7
3,CN1CCN(CCCc2c3c(cc4c2CCC4)CCC3)CC1.Cl,-19.8
4,CC(=O)c1c(N2CCN(c3ccccn3)CC2)nc(=S)n(-c2ccccc2)c1C,-32.3
5,COC(=O)c1ccc(C(C(=O)NCc2ccccc2)N(Cc2ccco2)C(=O)c2cnccn2)cc1 (centres unmarked),-25.4
6,CC1CCc2nc3ccc(S(=O)(=O)N4CCC(C(=O)NCc5ccccc5Cl)CC4)cc3c(C(=O)O)c2C1 (centres unmarked),7.04
7,O=C(CN(Cc1ccccc1)S(=O)(=O)c1ccc(F)cc1)NCc1ccncc1,-52.3
8,COc1cccc(CN2CCC(n3nccc3NC(=O)CCOc3ccccc3)CC2)c1O,-61.5
9,CCc1nnc(NC(=O)c2ccc3c(c2)C(=O)N(C(C)(C)C)C3=O)s1,7.02
10,O=C(NCCc1ccc(Cl)cc1)c1cc(-c2ccncc2)nc2ccccc12,4.23
11,CCc1ccc(NC(=O)CN2CCc3ccccc3C2)cc1,-34.2
12,CCc1ccc(-c2nc(CSCC(=O)N3CCN(c4ccccn4)CC3)c(C)o2)cc1,-50.7
13,CCOc1cc(C(=S)N2CCOCC2)ccc1OS(=O)(=O)c1ccc(Br)cc1,-1.54
14,O=C(Nc1nccs1)c1cccc(S(=O)(=O)N2CCCC2)c1,-6.01
15,O=C(OCc1ccc(Br)cc1)c1ccncc1,5.25
16,Cc1ccccc1NC(=O)CN1CCC(C(=O)c2ccc3c(c2)OCCO3)CC1,-44.5
17,Fc1ccccc1N1CCN(CCCc2ccccc2)CC1,-64.7
18,Cc1ccc(C(C)(C)C)cc1S(=O)(=O)Nc1nc2ccccc2nc1Cl,-33.6
19,CC(C)Nc1nc(-c2ccccc2)nc(-n2ccnc2)n1,-0.0673
20,CCOC(=O)N1CCN(CC(O)COc2ccc(OC)cc2C(C)(C)C)CC1.Cl (centres unmarked),-12
21,COCC(C)n1c(COc2ccccc2F)nnc1SCC(=O)c1c(N)n(C)c(=O)n(C)c1=O (centres unmarked),16.4
22,Cc1ccc(CN2CCN(Cc3cccn3-c3ccccn3)CC2CCO)cc1 (centres unmarked),-82
23,COC(=O)c1c(N)n(CCCN2CCOCC2)c2nc3ccccc3nc12,-29.9

row,Compound,"hERG current change (%, negative = inhibition) at 10uM [%]"
1,COc1cc2c(cc1OC)C(c1ccccc1)N(C(=O)c1ccccc1)CC2 (centres unmarked),-13.1
2,CCn1cc(C(=O)NCCCN2CC(C)CC(C)C2)c(=O)c2cc(S(=O)(=O)N(C)C)ccc21 (centres unmarked),-55.5
3,O=C(Nc1ccc(O)cc1)C1CCCN1S(=O)(=O)c1ccc(F)cc1 (centres unmarked),-1.44
4,O=[N+]([O-])c1cccc(C2N3CCCN23)c1 (centres unmarked),12.3
5,CN1CCN(c2nc(-c3cccnc3)nc3ccccc23)CC1,-48.5
6,CC[n+]1c(SC)ccc2cc(OC)ccc21.[O-][Cl+3]([O-])([O-])[O-],-10.6
7,COc1ccc(OC)c(S(=O)(=O)Oc2ccc(N)c3ccccc23)c1,7.83
8,CC1CCc2c(sc(NC(=O)c3ccccc3C(=O)O)c2C#N)C1 (centres unmarked),-0.906
9,COc1ccccc1NC(=O)C1CCCN(S(=O)(=O)c2ccc(-n3cnnn3)cc2)C1 (centres unmarked),-46.8
10,O=C(NCC1CCN(Cc2ccc(F)cc2)CC1)Nc1cc(F)ccc1F,-65.1
11,Cl.OC(c1ccccc1)(c1ccc(F)cc1)C(c1ccccc1)N1CCOCC1 (centres unmarked),16.8
12,COc1cc(CC(=O)Nc2nc(C)cs2)cc(OC)c1OC,5.84
13,CCC(=O)N1N=C(c2ccccc2)CC1c1ccccc1 (centres unmarked),2.71
14,CC(C)(C)[C@H]1C=C(C(=O)O)O[C@@H](OCCCCO)C1,6.41
15,COCCCNc1oc(-c2cccs2)nc1S(=O)(=O)c1ccc(C)cc1,-15.2
16,S=c1[nH]nc(-c2ccco2)n1/N=C/C=C/c1ccco1,13.7
17,CCOC(=O)C1(CC2CC2)CCN(Cc2cn(C)c3ccccc23)CC1,-31
18,OC(CNC1Cc2ccccc2C1)COc1ccc(Cl)cc1 (centres unmarked),-68.8
19,CCOc1cc(CN2CCCC(N3CCc4ccccc4C3)C2)ccc1O (centres unmarked),-21.4
20,COc1ccc(N2CCN(C(=O)COC(=O)Cc3c(F)cccc3Cl)CC2)cc1,-79
21,COCCNC(=O)Cn1cc(S(=O)(=O)N2CCN(c3ccccc3F)CC2)c2ccccc2c1=O,-2.76
22,CCN(CC)C(=O)C1CCCN(C/C(C)=C/c2ccccc2)C1 (centres unmarked),-30.7
23,O=P(O)(O)O.c1ccc(CN(CC2=NCCN2)c2ccccc2)cc1,-17.3

row,Compound,"hERG current change (%, negative = inhibition) at 10uM [%]"
1,N=c1c(C(=O)NCc2ccc(F)cc2)cc2c(=O)n3ccccc3nc2n1Cc1ccco1,-77.8
2,Cc1ccc(C(=O)OCCOc2cccc(Cl)c2)cc1S(=O)(=O)N1CCOCC1,-12.2
3,CCCN1C2=NCCCN2c2ccccc21.Cl,-9.58
4,Cc1ccccc1Cn1cc(/C=N/n2cnnc2)c2ccccc21,14.8
5,CCC1(c2ccccc2)NC(=O)N(CC(=O)Nc2cc(S(=O)(=O)N3CCOCC3)ccc2OC(C)C)C1=O (centres unmarked),-55.7
6,CCc1ccc(N(C(=O)c2csnn2)C(C(=O)NC(C)(C)CC)c2ccccn2)cc1 (centres unmarked),-54.3
7,COC(=O)c1ccccc1Oc1nc(Cl)cc(OC)n1,-12.1
8,Cc1cccc(NC(=O)CSc2nnc(-c3cc(C)[nH]n3)n2N)c1,-29.1
9,Cc1c(C(=O)Nc2ccc(-c3nnc4n3CCCCC4)cc2)oc2c1ccc1ccccc12,-13.8
10,Cc1ccc(OCC(=O)N/N=C/C=C/c2ccco2)cc1,-45.9
11,COC(=O)c1cc2occc2n1Cc1ccc(Cl)cc1,9.68
12,COc1ccc(CNC(=O)C(=O)NCC2OCCN2S(=O)(=O)c2cccs2)cc1 (centres unmarked),-4.34
13,CCc1ccccc1N(CC(=O)NCc1ccco1)C(=O)CCC(=O)Nc1ccccn1,-7.41
14,O=C(OCC#CCSc1nnc(-c2cccc3ccccc23)o1)c1ccco1,-2.9
15,O=C(c1ccsc1)N1CCCC(N2CCN(c3cccc(Cl)c3)CC2)C1 (centres unmarked),-47.1
16,CC(=O)Nc1ccc(S(=O)(=O)N(CC(=O)O)Cc2ccccc2)cc1,-12.6
17,COc1ccc(-n2c(CN3CCN(c4ccc(F)cc4)CC3)nc3ccc([N+](=O)[O-])cc3c2=O)c(OC)c1,-44.6
18,COC(=O)c1cccc(N(CC(=O)NC2CCCC2)C(=O)CNC(=O)c2cccs2)c1,-1.26
19,CCOc1ccccc1C(=O)Nc1ccsc1C(=O)OC,-0.813
20,CC(=O)Nc1cc(C(=O)N2CCN(C)CC2)ccc1Sc1ccc(C)cc1,-13.5
21,Cc1ccc(NC(=O)CSc2nnc(CSc3nc(C)cc(C)n3)n2Cc2ccco2)c(C)c1,-39.5
22,Cc1c[nH]c2cccc(OCC(CNC(C)(C)C)OC(=O)c3ccccc3)c12.Cl (centres unmarked),1.02
23,CN(C)N1C(=O)CC(N2CCCCC2)C1=O (centres unmarked),6.08
